The results in this text go back to PubChem BioAssay (Tox21).

Inconclusive results are not listed. A call without a number means that no potency is given here. Activity calls are given as the source filed them. Calls follow the shape of the dose curve; as a rule, active = well fitted cell-killing curve with a large enough effect in the repeat runs; inconclusive = weak or mixed curves, or effect the other way; inactive = flat fitted curve, though single readings scatter.

A short description of this experiment: cAMP Responsive Elements (CRE) small molecule agonists, cell-based qHTS assay: qHTS cell viability counter screen (AID 2060914). Also: nearly all actives have a fitted effect of over 50% in size. As to conditions: CRE-bla HEK293T viability, CellTiter-Glo luminescence, 5 h; series mostly up to 92.4 µM. Summed up: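 CRE-bla HEK 293T cells, plated 18 h at 37 °C, were exposed to compounds for 3 h at 37 °C/5% CO2. Viability was then measured in the same wells by CellTiter-Glo luminescence after 30 min at room temperature.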
In general terms: qHTS replaces the single test concentration by a dilution series.
Take `CN(C)CCOC(=O)COc1ccc(Cl)cc1`: the Potency result is “inactive”.
Next, `CC(=O)/C=C/C=C1/C2CCC(C2)C1(C)C` (stereo unspecified): “inactive”.
The result for `Cc1ccc(C(C)(C)O)cc1` reads “inactive”; that for `N#CCCOCCOCCC#N`, “inactive”; that for `O=C1Nc2ccccc2C1=O`, “inactive”.
The result for `[Ca+2]` reads “inactive”; that for `Cc1c[nH]c2ccccc12`, “inactive”.
Consider `C=CCOC(=O)CCC1CCCCC1`, for which the Potency result was “inactive”.
On to `O=C1OC2(c3ccc(O)cc3Oc3cc(O)ccc32)c2ccc(N=C=S)cc21`, for which the Potency result is “inactive”.
The result for `COCCOC` reads “inactive”.
The result for `OC1C(O)C(O)C(O)C(O)C1O` (stereo unspecified) reads “inactive”; that for `CCCC(C)c1ccccc1O` (stereo unspecified), “inactive”; that for `C[Si](C)(CCCN)O[Si](C)(C)CCCN`, “inactive”.
The result for `Cc1[nH]c(=O)c(C#N)cc1-c1ccncc1` reads “inactive”; that for `Cc1c(F)cc2c(=O)c(C(=O)O)cn3c2c1CCC3C` (stereo unspecified), “inactive”; that for `C=C1CC[C@H]2O[C@]2(C)CC[C@@H]2[C@@H]1CC2(C)C`, “inactive”.
Regarding `COc1cc2c(cc1OC)-c1cc3ccc(OC)c(OC)c3c[n+]1CC2`, the Potency entry is “inactive”.
In the case of `CCCCC(CC)CNCC(CC)CCCC` (stereo unspecified), the Potency result was “inactive”.
Next, `COc1ccc(C(=O)CC(=O)c2ccc(C(C)(C)C)cc2)cc1`: “inactive”; `CCCCC(O)/C=C(C)/C=C/C=C/C(=O)N1CCCC1=O` (stereo unspecified): “inactive”.
As for `CC(Oc1c(Cl)cccc1Cl)C1=NCCN1` (stereo unspecified), the Potency result is “inactive”.
The result for `CCCCCOC(=O)CCC` reads “inactive”; that for `COC(=O)c1sccc1S(N)(=O)=O`, “inactive”.
The result for `O=S(=O)(O)c1cc(O)c2ccc(Nc3ccccc3)cc2c1` reads “inactive”; that for `CC1=NN(c2cc(S(=O)(=O)O)ccc2Cl)C(=O)C1N=Nc1ccccc1` (stereo unspecified), “inactive”; that for `CC(CO)(CO)[N+](=O)[O-]`, “inactive”.
